Results published in PubChem BioAssay (NCATS).
Records with an inconclusive call do not appear. Where a call stands in place of a potency, no number is given. Activity calls are given as the source filed them. Calls follow the shape of the full dose curve.

Assay: Primary qHTS for inhibitors of MERS-S pseudo-typed particle cell entry (AID 1479149); also: nearly all actives have a fitted effect of over 60% in size; also: potency is read from the fitted curve at half-maximal effect
Settings: MERS-S pseudotyped particle entry, luciferase; series mostly up to 57.1 µM; activity change, negative = inhibition: at the top concentration

SMILES	outcome	activity change, negative = inhibition	Potency
CSc1ccc(C(=O)c2[nH]c(=O)[nH]c2C)cc1	inactive	–	–
CCN(CC)C(=O)c1cccc(C)c1	–	-13.7% (inactive)	–
Oc1cccc(-c2c3nc(c(-c4cccc(O)c4)c4ccc([nH]4)c(-c4cccc(O)c4)c4nc(c(-c5cccc(O)c5)c5ccc2[nH]5)CC4)C=C3)c1	–	0.887% (inactive)	–
C[C@]12CCC(=O)C=C1CC[C@@H]1[C@@H]2[C@@H](O)C[C@@]2(C)[C@H]1CC[C@]2(O)C(=O)CO	inactive	–	–
NC(CSCC(=O)O)C(=O)O (configuration not stated)	inactive	–	–
O=C(O)CCC(=O)OC[C@@H](NC(=O)C(Cl)Cl)[C@H](O)c1ccc([N+](=O)[O-])cc1	inactive	–	–
CCOC(=O)[C@H](CCc1ccccc1)N[C@H]1CCc2ccccc2N(CC(=O)O)C1=O	inactive	–	–
CN(C)CC/C=C1\c2ccccc2Sc2ccc(Cl)cc21	–	–	25.1 µM (active)
CCCc1cc(C(N)=S)ccn1	inactive	–	–
CCCCCC1Nc2cc(C(F)(F)F)c(S(N)(=O)=O)cc2S(=O)(=O)N1 (configuration not stated)	inactive	–	–
O=C1OC2(c3ccccc31)c1cc(I)c(O)c(I)c1Oc1c2cc(I)c(O)c1I	inactive	–	–
Cc1cccc(N(C)C(=S)Oc2ccc3ccccc3c2)c1	inactive	–	–
CCOc1c(N2CCOCC2)cnn(C)c1=O	inactive	–	–
CNC(=O)c1c(I)c(NC(=O)CCCCC(=O)Nc2c(I)c(C(=O)O)c(I)c(C(=O)NC)c2I)c(I)c(C(=O)O)c1I	inactive	–	–
CC(C(O)c1ccc(O)cc1)N1CCC(Cc2ccccc2)CC1 (configuration not stated)	–	-0.0554% (inactive)	–
CCCCOc1ccc(CC(=O)NO)cc1	–	-8.11% (inactive)	–
CC(=O)OCC(=O)[C@@]1(O)CCC2C3CCC4=CC(=O)CC[C@]4(C)C3[C@@H](O)C[C@@]21C (some centres not stated)	inactive	–	–
CC(C)(C)CC(=O)OCC(=O)[C@@]1(O)CC[C@H]2[C@@H]3CCC4=CC(=O)C=C[C@]4(C)[C@H]3[C@@H](O)C[C@@]21C	–	-14.9% (inactive)	–
NC(N)=NCCC[C@H](N)C(=O)O	inactive [at 5.34 µM]	–	–

Assay: Primary qHTS for Vero E6 cytotoxicity: counterscreen for inhibitors of SARS-S pseudo-typed particle cell entry (AID 1479150)
Settings: cell viability; series mostly up to 57.1 µM; activity change, negative = cytotoxicity: at the top concentration

SMILES	outcome	activity change, negative = cytotoxicity
CSc1ccc(C(=O)c2[nH]c(=O)[nH]c2C)cc1	inactive	–
CCN(CC)C(=O)c1cccc(C)c1	–	3.94% (inactive)
NC(=O)c1ncn([C@@H]2O[C@H](CO)[C@@H](O)[C@H]2O)c1N	inactive	–
Oc1cccc(-c2c3nc(c(-c4cccc(O)c4)c4ccc([nH]4)c(-c4cccc(O)c4)c4nc(c(-c5cccc(O)c5)c5ccc2[nH]5)CC4)C=C3)c1	–	-9.36% (inactive)
CC(C)[C@@H]1CC[C@@H](C)CC1=O	–	-12% (inactive)
CCOC(=O)Cn1cccc1-c1nc(-c2ccc(OC)cc2)c(-c2ccc(OC)cc2)s1	–	-7.11% (inactive)
CC(C)(C)c1ccc(C(O)CCCN2CCC(C(O)(c3ccccc3)c3ccccc3)CC2)cc1 (configuration not stated)	inactive	–
COc1ccc2[nH]c(S(=O)Cc3ncc(C)c(OC)c3C)nc2n1 (configuration not stated)	inactive	–
FC(F)(F)C(F)(F)C(F)(F)C(F)(F)C(F)(F)C(F)(F)C(F)(F)C(F)(F)Br	inactive	–
CC(=O)[C@H]1CC[C@H]2[C@@H]3CC=C4C[C@@H](O)CC[C@]4(C)[C@H]3CC[C@]12C	inactive	–
O=C(O)CNC(=O)c1ccccc1I	–	0.768% (inactive)
C[C@]12CCC(=O)C=C1CC[C@@H]1[C@@H]2[C@@H](O)C[C@@]2(C)[C@H]1CC[C@]2(O)C(=O)CO	inactive	–
CC(C)C(=O)Nc1cccc(C2CN3CCSC3=N2)c1 (configuration not stated)	–	-5.15% (inactive)
NC(CSCC(=O)O)C(=O)O (configuration not stated)	–	1.87% (inactive)
N=C(N)c1ccc2cc(OC(=O)c3ccc(N=C(N)N)cc3)ccc2c1	–	-0.252% (inactive)
O=C(O)CCC(=O)OC[C@@H](NC(=O)C(Cl)Cl)[C@H](O)c1ccc([N+](=O)[O-])cc1	inactive	–
CCOC(=O)[C@H](CCc1ccccc1)N[C@H]1CCc2ccccc2N(CC(=O)O)C1=O	inactive	–
CN(C)CC/C=C1\c2ccccc2Sc2ccc(Cl)cc21	–	-4.64% (inactive)
CCN(CCCc1ccccc1)CCCc1ccccc1	inactive	–

SMILES	outcome	activity change, negative = cytotoxicity
CCCC(=O)O[C@]1(C(=O)CCl)[C@@H](C)C[C@H]2[C@@H]3CCC4=CC(=O)C=C[C@]4(C)[C@@]3(F)C(=O)C[C@@]21C	–	-0.624% (inactive)
CCOC(=O)C1=C[C@]2(CC)CCCN3CCc4c(n1c1ccccc41)[C@@H]32	inactive	–
CCCc1cc(C(N)=S)ccn1	–	0.943% (inactive)
Cn1c(=O)c2c(ncn2C)n(C)c1=O	inactive	–
CCCCCC1Nc2cc(C(F)(F)F)c(S(N)(=O)=O)cc2S(=O)(=O)N1 (configuration not stated)	inactive	–
O=C1OC2(c3ccccc31)c1cc(I)c(O)c(I)c1Oc1c2cc(I)c(O)c1I	–	-9.65% (inactive)
Cc1cccc(N(C)C(=S)Oc2ccc3ccccc3c2)c1	–	-11.9% (inactive)
CCOc1c(N2CCOCC2)cnn(C)c1=O	inactive	–
CNC(=O)c1c(I)c(NC(=O)CCCCC(=O)Nc2c(I)c(C(=O)O)c(I)c(C(=O)NC)c2I)c(I)c(C(=O)O)c1I	–	-6.44% (inactive)
COc1cc(C(=O)OCCCN2CCCN(CCCOC(=O)c3cc(OC)c(OC)c(OC)c3)CC2)cc(OC)c1OC	inactive	–
CC(C(O)c1ccc(O)cc1)N1CCC(Cc2ccccc2)CC1 (configuration not stated)	–	-6.31% (inactive)
CCCCOc1ccc(CC(=O)NO)cc1	–	-7.1% (inactive)
CC(=O)OCC(=O)[C@@]1(O)CCC2C3CCC4=CC(=O)CC[C@]4(C)C3[C@@H](O)C[C@@]21C (some centres not stated)	inactive	–
CC(C)(C)CC(=O)OCC(=O)[C@@]1(O)CC[C@H]2[C@@H]3CCC4=CC(=O)C=C[C@]4(C)[C@H]3[C@@H](O)C[C@@]21C	inactive	–
CN1C[C@H](C(=O)N[C@]2(C)O[C@@]3(O)[C@@H]4CCCN4C(=O)[C@H](Cc4ccccc4)N3C2=O)C[C@@H]2c3cccc4[nH]cc(c34)C[C@H]21	inactive	–
CCN(CCCCOC(=O)c1ccc(OC)c(OC)c1)C(C)Cc1ccc(OC)cc1 (configuration not stated)	–	0.848% (inactive)
CCOC(=O)C1=C(C)NC(C)=C(C(=O)OCC)C1c1ccccc1/C=C/C(=O)OC(C)(C)C	–	-8.15% (inactive)
C[N+]1(CC2COC(c3ccccc3)(C3CCCCC3)O2)CCCCC1 (configuration not stated)	–	-4.15% (inactive)
NC(N)=NCCC[C@H](N)C(=O)O	–	0.575% [at 5.34 µM] (inactive)
